# Laboratory results reported in PMC7862700, “An all-to-all approach to the identification of sequence-specific readers for epigenetic DNA modifications on cytosine”.
# Experiments:
# Test in all cases: DAPPL (digital affinity profiling via proximity ligation, sequencing); 10 mM Tris-HCl pH 7.5, 50 mM NaCl, 1 mM DTT, 4% glycerol, room temperature, 30 min; GST-TFs on glutathione beads, 16-mer random dsDNA library, 0.1% formaldehyde crosslink after washing; high values mean tight binding
# FLI1 = target: T1, FLI1 (Homo sapiens, UniProt Q01543 1-452); settings: protein: recombinant; tags: N-terminal GST; dsDNA, one strand shown
# T1 sequence: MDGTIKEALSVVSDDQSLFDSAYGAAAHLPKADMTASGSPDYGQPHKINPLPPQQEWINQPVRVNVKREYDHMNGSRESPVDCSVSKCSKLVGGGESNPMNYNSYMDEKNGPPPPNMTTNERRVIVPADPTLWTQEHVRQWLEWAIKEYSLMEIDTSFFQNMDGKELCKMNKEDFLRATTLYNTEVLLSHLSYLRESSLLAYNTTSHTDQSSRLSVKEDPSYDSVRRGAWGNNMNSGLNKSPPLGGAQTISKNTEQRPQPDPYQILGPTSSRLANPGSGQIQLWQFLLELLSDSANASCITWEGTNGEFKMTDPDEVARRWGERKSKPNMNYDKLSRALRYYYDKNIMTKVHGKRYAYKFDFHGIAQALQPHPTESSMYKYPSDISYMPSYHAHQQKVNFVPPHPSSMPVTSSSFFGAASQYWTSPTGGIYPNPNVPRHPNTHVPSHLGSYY
# How it was run: (§1)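 Human transcription factors fused to GST were expressed in yeast, captured on glutathione beads, given DNA barcodes and pooled with a GST-only negative control. Pools were incubated with 200 nmole of a 16-mer random double-stranded DNA library in Tris/NaCl/DTT/glycerol buffer at room temperature for 30 min. They were then washed, crosslinked with 0.1% formaldehyde, proximity-ligated (BsaI/T4 ligase, 1 h, 37 °C), PCR-amplified and sequenced on an Illumina NextSeq500. Binding signal is each 6-mer's read frequency for a factor divided by its frequency for the GST control.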
# ELK1 = target: T2, ELK1 (Homo sapiens, UniProt P19419 1-428); settings: protein: recombinant; tags: N-terminal GST; dsDNA, one strand shown
# T2 sequence: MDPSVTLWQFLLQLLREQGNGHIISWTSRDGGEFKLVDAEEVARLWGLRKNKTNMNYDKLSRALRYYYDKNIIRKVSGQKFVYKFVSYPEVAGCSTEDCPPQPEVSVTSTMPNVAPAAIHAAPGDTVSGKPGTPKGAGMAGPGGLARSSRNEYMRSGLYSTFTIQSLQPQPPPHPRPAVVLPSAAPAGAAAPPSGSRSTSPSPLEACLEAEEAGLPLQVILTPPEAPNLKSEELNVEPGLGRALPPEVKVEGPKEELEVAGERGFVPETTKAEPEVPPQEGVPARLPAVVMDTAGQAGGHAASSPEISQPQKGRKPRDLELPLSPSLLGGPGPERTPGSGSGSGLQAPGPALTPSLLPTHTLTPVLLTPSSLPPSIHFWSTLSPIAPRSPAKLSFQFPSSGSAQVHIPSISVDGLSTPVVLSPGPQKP
# How it was run: as §1
# GABPA = target: T3, GABPA (Homo sapiens, UniProt Q06546 1-454); settings: protein: recombinant; tags: N-terminal GST; dsDNA, one strand shown
# T3 sequence: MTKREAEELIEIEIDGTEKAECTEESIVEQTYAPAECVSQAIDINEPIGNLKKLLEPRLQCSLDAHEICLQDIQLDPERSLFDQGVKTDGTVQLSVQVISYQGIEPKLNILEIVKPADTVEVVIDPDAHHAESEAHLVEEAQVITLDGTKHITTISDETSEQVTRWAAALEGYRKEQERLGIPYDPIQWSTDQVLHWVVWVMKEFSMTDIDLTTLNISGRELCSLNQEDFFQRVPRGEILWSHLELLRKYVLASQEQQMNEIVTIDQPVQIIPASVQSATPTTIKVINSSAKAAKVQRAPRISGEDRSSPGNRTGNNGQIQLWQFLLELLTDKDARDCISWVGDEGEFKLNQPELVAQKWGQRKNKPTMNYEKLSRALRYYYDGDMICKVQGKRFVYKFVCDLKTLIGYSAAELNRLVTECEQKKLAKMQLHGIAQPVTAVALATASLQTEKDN
# How it was run: as §1
# ERG = target: T4, ERG (Homo sapiens, UniProt P11308 1-479); settings: protein: recombinant; tags: N-terminal GST; dsDNA, one strand shown
# T4 sequence: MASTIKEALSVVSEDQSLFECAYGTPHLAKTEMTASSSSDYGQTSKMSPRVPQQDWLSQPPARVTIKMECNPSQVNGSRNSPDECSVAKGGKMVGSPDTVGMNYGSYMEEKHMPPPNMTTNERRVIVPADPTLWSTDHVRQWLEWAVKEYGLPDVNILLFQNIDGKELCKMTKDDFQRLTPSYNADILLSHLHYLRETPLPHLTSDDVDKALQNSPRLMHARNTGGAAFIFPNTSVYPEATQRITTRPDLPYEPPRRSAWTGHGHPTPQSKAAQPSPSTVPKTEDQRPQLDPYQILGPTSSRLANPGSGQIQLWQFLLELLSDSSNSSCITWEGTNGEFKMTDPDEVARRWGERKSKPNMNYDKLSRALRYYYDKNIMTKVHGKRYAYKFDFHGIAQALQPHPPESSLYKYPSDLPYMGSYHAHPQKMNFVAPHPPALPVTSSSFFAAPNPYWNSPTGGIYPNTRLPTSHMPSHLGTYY
# How it was run: as §1
# ELF1 = ELF1 (Homo sapiens, UniProt P32519 1-619); settings: protein: recombinant; tags: N-terminal GST; dsDNA, one strand shown
# ELF1, sequence (P32519 whole entry): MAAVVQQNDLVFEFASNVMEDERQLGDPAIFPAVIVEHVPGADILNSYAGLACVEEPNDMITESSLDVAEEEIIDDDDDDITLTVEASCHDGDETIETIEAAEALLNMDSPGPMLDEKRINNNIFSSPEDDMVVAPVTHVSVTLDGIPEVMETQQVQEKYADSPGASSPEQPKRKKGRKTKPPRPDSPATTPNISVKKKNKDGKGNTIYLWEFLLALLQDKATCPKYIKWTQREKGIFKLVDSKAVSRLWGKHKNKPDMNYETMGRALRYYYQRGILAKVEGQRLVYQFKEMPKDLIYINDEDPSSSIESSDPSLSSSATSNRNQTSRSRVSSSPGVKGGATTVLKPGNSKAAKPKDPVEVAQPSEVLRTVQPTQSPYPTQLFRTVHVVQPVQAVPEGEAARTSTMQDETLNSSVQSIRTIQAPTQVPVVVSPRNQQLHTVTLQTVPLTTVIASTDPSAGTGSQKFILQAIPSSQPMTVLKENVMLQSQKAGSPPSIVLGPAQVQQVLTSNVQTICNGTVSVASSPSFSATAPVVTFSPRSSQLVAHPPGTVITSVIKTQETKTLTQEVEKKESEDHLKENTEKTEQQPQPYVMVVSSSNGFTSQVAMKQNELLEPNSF
# How it was run: as §1
# EHF = target: T5, EHF (Homo sapiens, UniProt Q9NZC4 1-300); settings: protein: recombinant; tags: N-terminal GST; dsDNA, one strand shown
# T5 sequence: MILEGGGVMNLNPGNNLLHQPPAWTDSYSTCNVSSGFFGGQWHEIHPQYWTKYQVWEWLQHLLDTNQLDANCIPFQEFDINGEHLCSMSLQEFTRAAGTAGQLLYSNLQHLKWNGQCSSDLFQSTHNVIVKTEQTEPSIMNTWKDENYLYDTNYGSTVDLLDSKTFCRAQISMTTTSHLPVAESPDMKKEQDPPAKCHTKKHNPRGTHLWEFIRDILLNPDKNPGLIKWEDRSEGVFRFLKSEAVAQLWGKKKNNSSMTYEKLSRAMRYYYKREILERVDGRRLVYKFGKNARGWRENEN
# How it was run: as §1
# SPI1 = SPI1 (Homo sapiens, UniProt P17947 1-270); settings: protein: recombinant; tags: N-terminal GST; dsDNA, one strand shown
# How it was run: as §1
# SPIB = SPIB (Homo sapiens, UniProt Q01892 1-262); settings: protein: recombinant; tags: N-terminal GST; dsDNA, one strand shown
# SPIB, sequence (Q01892 whole entry): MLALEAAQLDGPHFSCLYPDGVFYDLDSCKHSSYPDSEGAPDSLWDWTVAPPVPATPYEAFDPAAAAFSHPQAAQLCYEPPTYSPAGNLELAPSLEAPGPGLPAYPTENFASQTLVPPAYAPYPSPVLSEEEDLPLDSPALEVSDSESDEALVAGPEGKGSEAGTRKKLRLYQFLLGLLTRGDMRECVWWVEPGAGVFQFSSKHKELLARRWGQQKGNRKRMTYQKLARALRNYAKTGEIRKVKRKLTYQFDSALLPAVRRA
# How it was run: as §1
# ELK3 = target: T6, ELK3 (Homo sapiens, UniProt P41970 1-407); settings: protein: recombinant; tags: N-terminal GST; dsDNA, one strand shown
# T6 sequence: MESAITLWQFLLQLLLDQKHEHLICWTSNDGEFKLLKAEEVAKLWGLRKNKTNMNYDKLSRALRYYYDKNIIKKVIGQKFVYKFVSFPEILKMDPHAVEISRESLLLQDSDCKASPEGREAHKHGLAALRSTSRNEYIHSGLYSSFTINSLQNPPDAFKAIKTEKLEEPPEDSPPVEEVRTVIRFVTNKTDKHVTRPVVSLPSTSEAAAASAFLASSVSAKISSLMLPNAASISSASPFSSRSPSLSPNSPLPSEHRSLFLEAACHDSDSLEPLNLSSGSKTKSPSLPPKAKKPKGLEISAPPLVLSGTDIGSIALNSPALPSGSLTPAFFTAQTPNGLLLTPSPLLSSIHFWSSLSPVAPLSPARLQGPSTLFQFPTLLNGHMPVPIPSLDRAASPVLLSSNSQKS
# How it was run: as §1
# FEV = target: T7, FEV (Homo sapiens, UniProt Q99581 1-238); settings: protein: recombinant; tags: N-terminal GST; dsDNA, one strand shown
# T7 sequence: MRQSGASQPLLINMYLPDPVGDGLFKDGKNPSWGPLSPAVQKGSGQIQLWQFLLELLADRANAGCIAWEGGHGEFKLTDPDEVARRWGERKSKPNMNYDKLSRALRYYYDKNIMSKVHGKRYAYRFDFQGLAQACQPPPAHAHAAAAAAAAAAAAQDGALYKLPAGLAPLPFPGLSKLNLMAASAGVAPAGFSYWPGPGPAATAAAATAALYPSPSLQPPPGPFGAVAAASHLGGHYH
# How it was run: as §1
# ETV5 = ETV5 (Homo sapiens, UniProt P41161 1-510); settings: protein: recombinant; tags: N-terminal GST; dsDNA, one strand shown
# ETV5, sequence (P41161 whole entry): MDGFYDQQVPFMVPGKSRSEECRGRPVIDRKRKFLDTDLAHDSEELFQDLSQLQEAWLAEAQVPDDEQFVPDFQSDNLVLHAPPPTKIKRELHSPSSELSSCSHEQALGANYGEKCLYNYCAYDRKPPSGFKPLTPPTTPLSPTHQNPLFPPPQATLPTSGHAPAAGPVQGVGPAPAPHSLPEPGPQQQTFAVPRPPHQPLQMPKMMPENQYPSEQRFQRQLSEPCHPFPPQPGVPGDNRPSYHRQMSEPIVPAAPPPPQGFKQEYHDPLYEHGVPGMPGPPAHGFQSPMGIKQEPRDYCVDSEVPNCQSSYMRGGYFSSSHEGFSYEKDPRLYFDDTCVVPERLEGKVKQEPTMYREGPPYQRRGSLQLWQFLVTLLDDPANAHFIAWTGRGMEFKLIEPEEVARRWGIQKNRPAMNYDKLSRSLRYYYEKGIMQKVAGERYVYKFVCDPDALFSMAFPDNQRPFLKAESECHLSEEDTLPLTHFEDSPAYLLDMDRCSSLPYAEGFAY
# How it was run: as §1
# HSF1 = HSF1 (Homo sapiens, UniProt Q00613 1-529); settings: protein: recombinant; tags: N-terminal GST; chain copies: 3; dsDNA, one strand shown
# HSF1, sequence (Q00613 whole entry): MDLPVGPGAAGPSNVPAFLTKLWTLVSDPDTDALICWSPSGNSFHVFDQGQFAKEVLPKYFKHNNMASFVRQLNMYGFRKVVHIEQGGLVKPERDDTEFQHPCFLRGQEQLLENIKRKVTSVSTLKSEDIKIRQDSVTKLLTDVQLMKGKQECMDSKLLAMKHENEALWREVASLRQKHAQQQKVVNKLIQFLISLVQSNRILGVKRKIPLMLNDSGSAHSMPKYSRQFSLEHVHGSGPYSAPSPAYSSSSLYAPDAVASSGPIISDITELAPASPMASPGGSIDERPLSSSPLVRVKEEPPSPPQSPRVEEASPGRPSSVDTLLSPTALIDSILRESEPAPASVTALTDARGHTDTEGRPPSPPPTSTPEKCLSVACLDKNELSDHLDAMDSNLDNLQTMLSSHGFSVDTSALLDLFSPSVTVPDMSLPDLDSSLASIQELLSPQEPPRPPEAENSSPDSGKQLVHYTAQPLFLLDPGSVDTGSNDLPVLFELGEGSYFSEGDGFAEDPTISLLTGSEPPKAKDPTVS
# How it was run: as §1
# SPIC = target: T8, SPIC (Homo sapiens, UniProt Q8N5J4 1-248); settings: protein: recombinant; tags: N-terminal GST; dsDNA, one strand shown
# T8 sequence: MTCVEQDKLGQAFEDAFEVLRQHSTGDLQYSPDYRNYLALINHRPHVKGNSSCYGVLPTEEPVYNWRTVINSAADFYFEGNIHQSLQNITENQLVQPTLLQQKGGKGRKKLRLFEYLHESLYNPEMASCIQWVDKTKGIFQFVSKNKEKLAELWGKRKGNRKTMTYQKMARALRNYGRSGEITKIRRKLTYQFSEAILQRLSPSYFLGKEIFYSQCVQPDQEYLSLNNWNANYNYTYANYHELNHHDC
# How it was run: as §1
# ELF4 = ELF4 (Homo sapiens, UniProt Q99607 1-663); settings: protein: recombinant; tags: N-terminal GST; dsDNA, one strand shown
# ELF4, sequence (Q99607 whole entry): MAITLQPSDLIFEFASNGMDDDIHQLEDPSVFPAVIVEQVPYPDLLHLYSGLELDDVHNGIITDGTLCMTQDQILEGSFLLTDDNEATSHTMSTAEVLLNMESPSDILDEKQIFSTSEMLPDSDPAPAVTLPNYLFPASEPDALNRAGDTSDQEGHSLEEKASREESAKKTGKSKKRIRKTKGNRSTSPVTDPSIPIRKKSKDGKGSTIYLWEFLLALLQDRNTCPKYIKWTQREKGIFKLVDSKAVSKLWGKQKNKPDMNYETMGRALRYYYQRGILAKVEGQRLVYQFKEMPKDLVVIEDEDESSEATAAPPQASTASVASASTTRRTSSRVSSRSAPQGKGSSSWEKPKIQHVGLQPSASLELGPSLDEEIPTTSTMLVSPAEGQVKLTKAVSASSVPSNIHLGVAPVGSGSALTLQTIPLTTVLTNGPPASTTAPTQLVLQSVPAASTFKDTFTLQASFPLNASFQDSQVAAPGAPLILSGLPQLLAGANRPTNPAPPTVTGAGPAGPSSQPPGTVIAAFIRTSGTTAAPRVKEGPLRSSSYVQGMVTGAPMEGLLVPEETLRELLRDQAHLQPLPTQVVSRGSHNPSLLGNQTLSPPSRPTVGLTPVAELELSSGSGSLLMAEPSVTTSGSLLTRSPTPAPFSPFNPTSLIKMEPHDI
# How it was run: as §1
# ELK4 = target: T9, ELK4 (Homo sapiens, UniProt P28324-2 1-405); settings: protein: recombinant; tags: N-terminal GST; dsDNA, one strand shown
# T9 sequence: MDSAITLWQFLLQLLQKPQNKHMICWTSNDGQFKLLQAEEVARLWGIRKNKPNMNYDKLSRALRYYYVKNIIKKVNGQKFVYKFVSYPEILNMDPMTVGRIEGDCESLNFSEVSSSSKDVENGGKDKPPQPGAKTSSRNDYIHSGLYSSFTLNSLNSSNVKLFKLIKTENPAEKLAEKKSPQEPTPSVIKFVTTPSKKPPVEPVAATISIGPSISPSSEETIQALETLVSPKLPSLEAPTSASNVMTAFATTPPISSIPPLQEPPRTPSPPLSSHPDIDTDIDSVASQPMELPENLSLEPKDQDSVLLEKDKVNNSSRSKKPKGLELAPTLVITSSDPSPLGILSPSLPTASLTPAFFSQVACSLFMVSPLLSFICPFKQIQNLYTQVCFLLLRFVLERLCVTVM
# How it was run: as §1
# ETV2 = target: T10, ETV2 (Homo sapiens, UniProt O00321 1-342); settings: protein: recombinant; tags: N-terminal GST; dsDNA, one strand shown
# T10 sequence: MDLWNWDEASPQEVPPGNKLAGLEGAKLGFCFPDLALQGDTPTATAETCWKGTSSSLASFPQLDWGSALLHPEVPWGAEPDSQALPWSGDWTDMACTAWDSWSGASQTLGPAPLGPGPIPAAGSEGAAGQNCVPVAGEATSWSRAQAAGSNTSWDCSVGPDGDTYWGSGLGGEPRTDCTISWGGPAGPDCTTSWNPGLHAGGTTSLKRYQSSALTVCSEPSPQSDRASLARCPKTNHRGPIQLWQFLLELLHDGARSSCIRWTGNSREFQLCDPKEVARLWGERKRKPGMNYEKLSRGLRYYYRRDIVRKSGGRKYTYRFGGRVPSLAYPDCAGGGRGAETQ
# How it was run: as §1
# ELF3 = target: T11, ELF3 (Homo sapiens, UniProt P78545 1-371); settings: protein: recombinant; tags: N-terminal GST; dsDNA, one strand shown
# T11 sequence: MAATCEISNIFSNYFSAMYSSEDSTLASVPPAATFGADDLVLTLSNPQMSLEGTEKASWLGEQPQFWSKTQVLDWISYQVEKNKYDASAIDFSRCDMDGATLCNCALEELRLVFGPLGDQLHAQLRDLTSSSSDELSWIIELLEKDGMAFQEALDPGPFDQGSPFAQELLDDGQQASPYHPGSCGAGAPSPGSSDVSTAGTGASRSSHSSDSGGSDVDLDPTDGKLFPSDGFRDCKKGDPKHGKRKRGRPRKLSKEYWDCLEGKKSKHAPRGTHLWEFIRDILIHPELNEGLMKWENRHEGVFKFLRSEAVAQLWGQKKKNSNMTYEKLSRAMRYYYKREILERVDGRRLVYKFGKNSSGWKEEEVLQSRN
# How it was run: as §1
# CRX = CRX (Homo sapiens, UniProt O43186 1-299); settings: protein: recombinant; tags: N-terminal GST; dsDNA, one strand shown
# CRX, sequence (O43186 whole entry): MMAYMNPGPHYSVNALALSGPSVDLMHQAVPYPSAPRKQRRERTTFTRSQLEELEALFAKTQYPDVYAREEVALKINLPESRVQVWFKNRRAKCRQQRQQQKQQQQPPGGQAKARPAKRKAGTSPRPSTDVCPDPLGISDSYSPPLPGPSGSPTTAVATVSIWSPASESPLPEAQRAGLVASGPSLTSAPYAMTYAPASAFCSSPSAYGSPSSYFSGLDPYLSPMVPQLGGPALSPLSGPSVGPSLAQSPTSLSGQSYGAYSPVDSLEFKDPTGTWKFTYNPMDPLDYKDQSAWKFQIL
# How it was run: as §1
# ETV1 = ETV1 (Homo sapiens, UniProt P50549 1-477); settings: protein: recombinant; tags: N-terminal GST; dsDNA, one strand shown
# ETV1, sequence (P50549 whole entry): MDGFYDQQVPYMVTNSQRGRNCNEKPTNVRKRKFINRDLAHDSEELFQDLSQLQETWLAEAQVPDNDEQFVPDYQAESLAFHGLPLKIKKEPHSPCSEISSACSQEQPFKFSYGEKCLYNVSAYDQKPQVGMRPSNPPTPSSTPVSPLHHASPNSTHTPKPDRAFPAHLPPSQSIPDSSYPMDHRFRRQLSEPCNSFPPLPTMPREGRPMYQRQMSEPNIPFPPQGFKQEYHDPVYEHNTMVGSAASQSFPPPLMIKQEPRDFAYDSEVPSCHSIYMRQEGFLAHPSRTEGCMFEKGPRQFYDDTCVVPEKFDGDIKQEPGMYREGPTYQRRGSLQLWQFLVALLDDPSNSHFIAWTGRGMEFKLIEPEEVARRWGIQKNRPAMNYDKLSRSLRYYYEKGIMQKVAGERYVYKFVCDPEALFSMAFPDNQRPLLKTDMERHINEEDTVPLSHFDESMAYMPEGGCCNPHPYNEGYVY
# How it was run: as §1
sequence,measurement,setting,value
ACTAAT,binding signal,FLI1,"1.33 fold enrichment (6-mer frequency, TF over GST control)"
same,binding signal,ELK1,"1.27 fold enrichment (6-mer frequency, TF over GST control)"
same,binding signal,GABPA,"1.23 fold enrichment (6-mer frequency, TF over GST control)"
same,binding signal,ERG,"1.2 fold enrichment (6-mer frequency, TF over GST control)"
same,binding signal,ELF1,"1.33 fold enrichment (6-mer frequency, TF over GST control)"
same,binding signal,EHF,"1.37 fold enrichment (6-mer frequency, TF over GST control)"
same,binding signal,SPI1,"1.28 fold enrichment (6-mer frequency, TF over GST control)"
same,binding signal,SPIB,"1.39 fold enrichment (6-mer frequency, TF over GST control)"
same,binding signal,ELK3,"1.37 fold enrichment (6-mer frequency, TF over GST control)"
same,binding signal,FEV,"1.19 fold enrichment (6-mer frequency, TF over GST control)"
same,binding signal,ETV5,"1.3 fold enrichment (6-mer frequency, TF over GST control)"
same,binding signal,HSF1,"1.81 fold enrichment (6-mer frequency, TF over GST control)"
same,binding signal,SPIC,"1.46 fold enrichment (6-mer frequency, TF over GST control)"
same,binding signal,ELF4,"1.36 fold enrichment (6-mer frequency, TF over GST control)"
same,binding signal,ELK4,"1.24 fold enrichment (6-mer frequency, TF over GST control)"
same,binding signal,ETV2,"1.38 fold enrichment (6-mer frequency, TF over GST control)"
same,binding signal,ELF3,"1.33 fold enrichment (6-mer frequency, TF over GST control)"
same,binding signal,CRX,"2.71 fold enrichment (6-mer frequency, TF over GST control)"
same,binding signal,ETV1,"1.3 fold enrichment (6-mer frequency, TF over GST control)"
